Source: PubChem (National Center for Advancing Translational Sciences (NCATS))
Sampled rows, rich in hits. Any-hit rate of the full collection: about 10%.
FLuc inh – Firefly luciferase inhibition profiling of diverse chemical library using quantitative high-throughput screening; Luciferin 4-monooxygenase (Photinus pyralis), P08659; purified P. pyralis luciferase, luminescence, biochemical; Potency, µM (highest dose often 115 µM), hits mostly inhibitors; 2.5% of 76,000 active; AID 1347043, 2019; also: nearly all actives have a fitted effect of over 65% in size
Target sequence (P08659 whole entry, looked up): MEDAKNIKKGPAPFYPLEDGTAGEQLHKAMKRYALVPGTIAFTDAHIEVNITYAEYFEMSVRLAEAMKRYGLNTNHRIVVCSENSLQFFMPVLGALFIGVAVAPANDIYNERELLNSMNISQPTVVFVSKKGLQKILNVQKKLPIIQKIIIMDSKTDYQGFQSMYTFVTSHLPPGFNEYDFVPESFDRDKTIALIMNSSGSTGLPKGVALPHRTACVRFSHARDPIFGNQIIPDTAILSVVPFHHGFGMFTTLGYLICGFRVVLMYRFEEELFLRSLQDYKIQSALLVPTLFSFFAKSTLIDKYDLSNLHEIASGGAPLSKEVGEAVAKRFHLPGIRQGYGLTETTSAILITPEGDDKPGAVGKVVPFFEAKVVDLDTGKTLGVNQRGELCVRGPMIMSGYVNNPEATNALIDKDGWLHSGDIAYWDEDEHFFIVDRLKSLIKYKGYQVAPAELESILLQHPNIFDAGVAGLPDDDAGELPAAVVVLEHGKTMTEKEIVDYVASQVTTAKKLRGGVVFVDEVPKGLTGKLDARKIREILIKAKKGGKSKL
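FLuc 10nM, D-luciferin 10uM, ATP 10uM, Mg acetate 10mM, Tris acetate pH 7.5, Tween/BSA; cpd qHTS; enzyme added last; CCD luminescence.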
GPT2 inh – Primary qHTS assay for inhibitors of Glutamate pyruvate transaminase 2 (GPT2). Recombinant GPT2, coupled pyruvate oxidase/HRP Amplex Red fluorescence. Potency, µM (highest dose often 57.7 µM), without a hit: at the highest dose activity change, negative = inhibition, most hits filed as inhibitors. 0.25% of 100,000 active. AID 1671188, 2021; also: nearly all actives have a fitted effect of over 60% in size
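GPT2 10ng/uL, a-KG 250uM, L-Ala 2mM, HEPES pH7.5 + 0.0001% Tween; 30 min RT. Then Amplex mix (PO/HRP/ThPP), 30 min RT dark, fluorescence. AOA 50uM used as positive control.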
hNpr1 antagonist – Natriuretic polypeptide receptor (hNpr1) antagonism - Primary qHTS | Atrial natriuretic peptide receptor 1 (Homo sapiens), P16066 | HEK293 hNpr1 GloSensor cGMP, ANP-stimulated luminescence | Potency, µM (highest dose often 46.3 µM), without a hit: at the highest dose activity change, negative = inhibition, most hits filed as inhibitors | 1.6% of 76,000 active; calls by dose curve; also: nearly all actives have a fitted effect of over 60% in size
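HEK293 cells stably expressing human Npr1 and cGMP GloSensor pGS-40F, loaded 2 h with 2% GloSensor reagent, given compound 30 min at room temperature. Luminescence read before and 20 min after 0.1 nM hNppA.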
HEK293 tox – Cytotoxic Profiling in HEK 293 Cell Line of Diverse Libraries Using Quantitative High-Throughput Screening; HEK 293 viability, ATP luminescence (CellTiter-Glo), 48-72 h; Potency, µM (titrated, usually from 115 µM), for the others: top-dose activity change, negative = cytotoxicity, actives largely listed as inhibitors; 6.6% of 94,000 active; also: nearly all actives have a fitted effect of over 60% in size
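Pintool-delivered compounds were incubated with HEK 293 cells (250 cells/well) at 37 degree Celsius for 48 or 72 hr. ATP-dependent luminescence (CellTiter-Glo) then reported remaining viable cells.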
3T3 cytotox – Cytotoxic Profiling in NIH 3T3 Cell Line of Diverse Libraries Using Quantitative High-Throughput Screening. NIH 3T3 viability, CellTiter-Glo ATP luminescence, 48-72 h. Potency, µM (highest dose often 96.7 µM), inactives show top-dose activity change, negative = cytotoxicity, hits mostly inhibitors. 4.3% of 94,000 active; also: nearly all actives have a fitted effect of over 55% in size
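Mouse fibroblast NIH 3T3 cells, 400 per well, received compound via pintool and were incubated for 48 or 72 hr prior to CellTiter-Glo ATP luminescence measurement.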
The depositor's hits bear a star; i = inactive; ? = inconclusive; . = no result shown; ! = not confirmed by another sample; [ ] = dose if it differs, or a comment. Unless noted, calls follow the shape of the dose curve; as a rule, active = well fitted curve in the direction sought with a large enough effect; inconclusive = small, poorly fitted or top-dose-only effect, or another doubt; inactive = no such curve, though single readings can be large; an effect the other way counts as inactive or inconclusive. % is scaled to controls: 0 for no effect and ±100 for the full control effect; potency is read from the fitted curve at half-maximal effect.

SMILES	FLuc inh	GPT2 inh	hNpr1 antagonist	HEK293 tox	3T3 cytotox
O=C1COc2ccc(-c3ccsc3)nc2CN1Cc1ccccc1F	i	-9.3%[88.5 µM]	1.2%[70.6 µM]	100µM*	?
COc1ccc(CN2C(=O)[C@@H]3C[C@@H](CN3Cc3ccc4c(c3)OCO4)Oc3ccccc32)cc1	i	1.1%	-5.7%	i	-3.7%
Cc1ccc(Nc2ccnc(N3CCCC3C(=O)N3CCC(c4ccccc4)CC3)n2)cc1 (configuration not stated)	.	i	.	31.6µM*	31.6µM*
COc1ccccc1C(=O)NC1CCN(Cc2cccc(-c3ccccc3OC)c2)CC1	.	i	.	44.7µM*	?
O=C(CNC(=O)c1ccc(-c2cnc3ccccc3c2)cc1)NCC1CCCCC1	.	.	.	39.8µM*	?
COc1ccc(Nc2ccnc(N3CCCC(C(=O)N4CCN(C(C)=O)CC4)C3)n2)cc1 (configuration not stated)	.	i	.	-14.5%	?
CNC[C@H](O)c1ccc(O)c(O)c1	.	14.1µM*!	.	.	.
Cc1ccccc1CNC(=O)C1(c2ccc(NS(C)(=O)=O)cc2)CCCCC1	i	i	-1.4%	-28.9%	28.2µM*
CCc1ccc(C(=O)Nc2ccc(-c3nnc4n3CCCC4)cc2)cc1	?	-11.6%	-2.4%	3.2%	-3.6%
COc1cccc(CN2CCc3c(cc(C(=O)Nc4ccccc4OC)n3C)C2)c1	15.8µM*	i	-2.7%	39.8µM*	?
O=c1n(-c2ccc(C(F)(F)F)cc2)nc2n1CCN(Cc1ccsc1)C2	.	?	.	50.1µM*	?
O=C(NCCc1ccccc1)N1CCC(CCc2nc(C3CCOCC3)no2)CC1	.	i	.	?	?
Cc1cc2nc(CO[C@H]3CN(Cc4ccc(C(=O)O)cc4)C[C@H]3F)[nH]c2cc1C	22.4µM*	1.9%[88.5 µM]	-2.6%[70.6 µM]	-8.1%[172 µM]	-1.4%[174 µM]
Cc1ccc(C)c(C(=O)N[C@@H]2CN(Cc3ccccn3)C[C@H]2CN(C)C)c1	i	i	-3.9%	79.4µM*	-3.2%
CN(C)c1ccc(CN[C@H]2[C@H](O)[C@@H](N(C)CCc3ccccn3)[C@@H]3OC[C@H]2O3)cc1	i	i	-0.5%[70.6 µM]	-3.0%[172 µM]	-1.0%[138 µM]
Cn1ccc2c(C(=O)NCCc3cnc[nH]3)nc(-c3cccc(C(F)(F)F)c3)cc21	i	-8.5%[88.5 µM]	-6.3%[70.6 µM]	39.8µM*	35.5µM*
O=C(c1nc2sccn2c1-c1cccnc1)N1CCOCC1	.	i	.	-18.6%[172 µM]	-5.1%[138 µM]
COc1ccccc1CN[C@H]1CC(C)(C)[C@@H]2C[C@@](C)(O)CC[C@]12CCC(=O)NCCc1c[nH]c2ccccc12	i	?	-13.8%	28.2µM*	28.2µM*
CSc1ccc(-c2cccc(C(=O)NCCNC(=O)Cc3ccc(F)cc3)c2)cc1	.	2.8%	.	?	?
CC(C)C(=O)N1[C@@H]2CC[C@H]1CC(NC(=O)c1ccc(F)cc1)C2 (some centres not stated)	.	4.1%	.	i	-8.6%
COc1ccc2[nH]c3c(c2c1)CCNC31CCN(C(=O)c2cccs2)CC1	i	1.9%	-21.0%	8.91µM*	?
COc1ccc(-c2cccc(C(=O)N3CCC(NC(=O)Nc4ccccc4)CC3)c2)nn1	.	.	.	-21.5%	-26.4%
Cc1ccc(-c2cn3c(n2)CO[C@@H](CNCc2ccc(S(C)(=O)=O)cc2)C3)cc1	?	i	-20.8%[70.6 µM]	?	-27.5%[174 µM]
O=C1NCCCCCN(Cc2cn[nH]c2-c2cccs2)[C@H]2CCC[C@@H]12	i	i	1.4%	-9.0%	-29.0%
O=C(NC1CCCN(c2cc(-c3ccc(F)cc3)[nH]n2)C1)c1cccc(Cl)c1 (configuration not stated)	i	i	-26.6%	35.5µM*	17.8µM*
SMILES	FLuc inh	GPT2 inh	hNpr1 antagonist	HEK293 tox	3T3 cytotox
CN(C)C(=O)C1CCCCN1Cc1ccc(-c2cccs2)cc1 (configuration not stated)	.	-0.7%[88.5 µM]	.	?	?
CSc1ccc(-c2cccc(CN3CCC(N[S+](=O)([O-])c4cccc(C(F)(F)F)c4)CC3)c2)cc1	.	.	.	12.6µM*	10µM*
COc1cccc(CNC(=O)[C@@H]2CCCN2c2nccc(Nc3ccccc3Cl)n2)c1	.	i	.	?	?
O=C(CCC[C@H]1NC[C@@H]2CC1CN(Cc1ccccc1)C2)NCCCN1CCCCC1	i	4.0%	-11.6%	-22.0%	-18.7%
O=C(CCc1ccc(CC2CCN(Cc3c[nH]c4ccccc34)CC2)cc1)N1CCCC1	.	?	.	35.5µM*	31.6µM*
c1ccc(-c2cn3c(n2)CO[C@@H](CNCC2CCCCC2)C3)cc1	i	-3.6%[88.5 µM]	-2.3%[70.6 µM]	100µM*	100µM*
CC(=O)N1CCN(C(=O)c2cc(-c3cccc(C(F)(F)F)c3)nc3c2cnn3C)CC1	.	?	.	-19.3%	?
Cc1nn(-c2ccccc2)c2c1C(C1CC1)N(C1CCN(C(=O)c3cccc(Cl)c3)C1)C2=O (configuration not stated)	.	.	.	25.1µM*	?
COCCCNC(=O)C1(C)CN(Cc2ccccc2)Cc2ccc(NCC(C)C)nc21 (configuration not stated)	i	2.4%[88.5 µM]	5.2%[70.6 µM]	89.1µM*	?
Cc1ccc(Nc2ccnc(N3CCC(C(=O)N4CCC(Cc5ccccc5)CC4)CC3)n2)cc1	.	1.3%	.	35.5µM*	?
O=C(NCCc1ccc(Cl)cc1)c1ccc2nnc(-c3cc(F)ccc3F)n2c1	.	-6.6%	.	?	?
Fc1ccccc1-c1noc(-c2nc(Cc3ccccc3)no2)n1	20µM*	0.2%	4.5%	0.3%	-0.5%
COc1ccc(Cn2c(=O)c(C(=O)N3CCN(c4ncccn4)CC3)nc3cccnc32)cc1	.	i	.	?	-12.7%
CC(=O)N1CCN(C(=O)CCC2CCN(c3cc(NC4CC4)ncn3)CC2)CC1	i	?	?	?	-24.1%
O=C(NCCCc1ccccc1)c1cc2n(n1)CC(c1ccc3c(c1)OCO3)OC2 (configuration not stated)	i	4.7%	-22.7%	?	28.2µM*
O=C(C[C@@H]1CCNC[C@@H]1Cc1cc(-c2ccccc2)on1)NC1CC1	i	0.0%[88.5 µM]	5.5%[70.6 µM]	-0.1%[172 µM]	-19.5%[174 µM]
Cc1ccc(-c2cnc([C@@H]3COCCN3Cc3ccccc3F)[nH]2)cc1	i	-3.9%[88.5 µM]	-17.4%[70.6 µM]	?	?
COc1cccc(CN2Cc3nc(-c4cc5ccccc5o4)ccc3OCC2=O)c1	i	-9.2%[88.5 µM]	-14.8%[70.6 µM]	79.4µM*	?
COCCN1CCCC1c1nc(C2CN(S(=O)(=O)c3cccc(OC)c3)C2)no1 (configuration not stated)	.	i	.	-27.1%	-20.3%
Cn1ncc2c(C(=O)N3CCCC3)cc(-c3ccc(Cl)cc3Cl)nc21	.	-11.2%	.	?	?
